Assay outcomes (PubChem BioAssay)
Compounds with a hit are over-represented: about 19% of the library has one in this group of screens.
DT40 TDP1 CPT: DT40-hTDP1 cell growth loss with CPT | 420,000 tested, 12% active | chicken DT40 Tdp1-/-;hTDP1 cells + 20 nM CPT, ATP luminescence, 48 h | Potency, µM (doses to about 46.2 µM), inactives show at the top dose activity change, negative = growth inhibition, most hits filed as inhibitors; note: potency is the fitted concentration of half-maximal effect; % is set by controls: 0 for no effect and ±100 for the full control effect; nearly all actives have a fitted effect of over 55% in size
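Chicken DT40 Tdp1-/- cells stably complemented with human TDP1 were seeded at 400 cells/well in medium containing 20 nM camptothecin, exposed to pin-transferred compounds, and grown at 37 °C for at least 48 hr. Viability was read as ATP luminescence.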
TGFb SMAD3 inh: TGF-b pathway inhibition | HepG2 CAGA-GFP TGF-b/SMAD3 reporter, GFP fluorescence, 18 h; TGF-beta stimulated, 500 pg/mL final | 410,000 tested, 1.2% active | Potency, µM (series often up to 46.1 µM), inactives show at the top dose activity, negative = inhibition, hits mostly inhibitors; note: potency is the fitted concentration of half-maximal effect; % is set by controls: 0 for no effect and ±100 for the full control effect; nearly all actives have a fitted effect of over 65% in size
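Inhibition of TGF-beta-driven CAGA-GFP reporter expression in HEPG2 cells is measured by cellular GFP fluorescence after 18 h stimulation with 500 pg/mL recombinant TGF-beta in 1% FBS medium at 37 degrees C.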
ASM inhibitor: blocks human secretory acid sphingomyelinase; P17405; Potency, µM (highest dose often 57.5 µM), for inactives: at the highest dose activity change, negative = inhibition, usual class: inhibitors; 340,000 tested, 0.006% active; AID 504937; placental ASM, HMU-PC fluorogenic substrate, 60 min; note: potency is the fitted concentration of half-maximal effect
Target sequence (P17405 47-631 limits assumed): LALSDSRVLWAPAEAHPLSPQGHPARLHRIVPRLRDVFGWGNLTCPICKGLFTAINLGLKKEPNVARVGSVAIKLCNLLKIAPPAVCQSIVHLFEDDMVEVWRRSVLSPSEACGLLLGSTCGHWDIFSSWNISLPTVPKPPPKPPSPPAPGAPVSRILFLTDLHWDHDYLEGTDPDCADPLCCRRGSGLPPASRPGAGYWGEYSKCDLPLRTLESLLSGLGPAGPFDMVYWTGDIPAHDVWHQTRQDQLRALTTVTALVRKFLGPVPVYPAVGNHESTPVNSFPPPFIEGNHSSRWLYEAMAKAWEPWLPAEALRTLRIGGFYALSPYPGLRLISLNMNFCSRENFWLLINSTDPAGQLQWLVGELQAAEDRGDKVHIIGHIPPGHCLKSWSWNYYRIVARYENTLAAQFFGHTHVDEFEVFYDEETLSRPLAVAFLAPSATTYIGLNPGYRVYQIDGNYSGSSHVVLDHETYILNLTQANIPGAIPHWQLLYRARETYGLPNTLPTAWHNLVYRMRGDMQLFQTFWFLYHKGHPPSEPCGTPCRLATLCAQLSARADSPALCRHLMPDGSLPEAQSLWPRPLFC
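Fluorogenic HMU-PC substrate (9 uM final) is turned over by placental ASM in 60 min at 37 C after a 10 min compound preincubation. Reaction ended by alkaline stop (pH 10), with fluorescence read at 386/447 nm.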
HepG2 viability: kills HepG2 cells in TGF-b inhibitor counter-screen | Potency, µM (doses to about 46.1 µM), for inactives: top-dose activity change, negative = cytotoxicity, actives largely listed as cytotoxic | AID 588856 | 410,000 tested, 0.76% active | HepG2 CAGA-GFP viability, ATP luminescence, 18 h; note: potency is the fitted concentration of half-maximal effect
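HepG2 CAGA-GFP cells (1000/well, DMEM with 1% FBS) received compound, then TGF-beta at 500 pg/mL final, and were incubated 18 hours at 37 degrees C. Viability was read by CellTiter-Glo luminescence. Media-only wells were set as complete cell-killing and DMSO as no toxicity.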
DT40 TDP1 no CPT: qHTS for Inhibitors of human tyrosyl-DNA phosphodiesterase 1 (TDP1): qHTS in cells in absence of CPT; Potency, µM (series often up to 46.2 µM), inactives show at the top dose activity change, negative = growth inhibition, usual class: inhibitors; AID 686978, 2013; 420,000 tested, 15% active; DT40 Tdp1-/- hTDP1 cells, no CPT, ATP luminescence, 48 h; note: potency is the fitted concentration of half-maximal effect; % is set by controls: 0 for no effect and ±100 for the full control effect; nearly all actives have a fitted effect of over 55% in size
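DT40 Tdp1-/-;hTDP1 cells, no CPT (DMSO vehicle only), 400 cells/well; compounds pin-transferred; ≥48 hr, 37 °C; CellTiter-Glo 30 min RT dark, luminescence read.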
IL-1B inflam inh: inhibitors of inflammasome signaling (IL-1 beta secretion). activity change, % at 57.5 µM. AID 743279. 360,000 tested, 4.7% active. THP-1 LPS/ATP IL-1B secretion, AlphaLISA, 16 h; stronger effect = lower value; in the data active = activity change below about -50%; inconclusive = mostly about -30% to -49%; note: % is set by controls: 0 for no effect and ±100 for the full control effect
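THP-1 cells pretreated 1 hr with compounds (up to 57.5 uM final), then stimulated with LPS (250 ng/mL final) plus ATP (1.25 mM final); secreted IL-1B measured by AlphaLISA after 16 hr, decreased signal indicating inhibition.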
* = called active by the depositor; [ ] = remark or other dose. Unless noted, calls come from the whole dose curve; as a rule, active = well fitted curve in the direction sought with a large enough effect; inconclusive = small, poorly fitted or top-dose-only effect, or another doubt; inactive = no such curve, though single readings can be large; an effect the other way counts as inactive or inconclusive.

`COc1ccc(-c2cc(OC(=O)c3cccc(Cl)c3)c3c(C)oc(C)c3c(=O)c2)cc1OC` gave DT40 TDP1 CPT inconclusive, TGFb SMAD3 inh -1.0%, HepG2 viability -28.1% and DT40 TDP1 no CPT inconclusive.
Screening COc1ccc(C(=O)OCc2ccccc2C#N)cc1S(=O)(=O)N1CCOCC1 returned DT40 TDP1 CPT 1.9%, TGFb SMAD3 inh 4.9%, HepG2 viability -10.6%, DT40 TDP1 no CPT -27.0% and IL-1B inflam inh -27.3.
Screening O=S1(=O)CCO[C@H]2CCCC[C@@H]2N1Cc1ccc(Cl)cc1 returned DT40 TDP1 CPT inconclusive, TGFb SMAD3 inh -23.7%, HepG2 viability -20.1% and DT40 TDP1 no CPT 20µM*.
CC1=C(C(=O)Nc2cccnc2)C(c2ccc(C)cc2)n2nc(SCc3ccccc3F)nc2N1 (stereo not drawn) was read as DT40 TDP1 CPT -3.4%, TGFb SMAD3 inh -0.9%, HepG2 viability -8.8% and DT40 TDP1 no CPT -11.5%.
For Cc1c(OCC(F)(F)F)ccnc1CSc1nc2ccccc2[nH]1 the results were DT40 TDP1 CPT inconclusive, TGFb SMAD3 inh 1.1%, ASM inhibitor -3.6%, HepG2 viability -24.8%, DT40 TDP1 no CPT 23.1µM* and IL-1B inflam inh inconclusive.
Cc1ccc2nc(-c3ccc(NC(=O)CNC4CC4)cc3)sc2c1 was read as DT40 TDP1 CPT 16.4µM*, TGFb SMAD3 inh -19.1%, ASM inhibitor 19.6%, HepG2 viability -50.2%, DT40 TDP1 no CPT 18.4µM* and IL-1B inflam inh -3.7.
For CC1=C(C(=O)Nc2cccc(Cl)c2)C2(CCCCCC2)OC1=O the results were DT40 TDP1 CPT inconclusive, TGFb SMAD3 inh -14.2%, HepG2 viability -0.6% and DT40 TDP1 no CPT inconclusive.
Screening CC(C)Cn1c(=O)c2ccccc2n2c(CCC(=O)Nc3cccc(Cl)c3)nnc12 returned DT40 TDP1 CPT inconclusive, TGFb SMAD3 inh 3.3%, HepG2 viability -3.2% and DT40 TDP1 no CPT 16.4µM*.
`CC(C)(C)n1ncc2c(=O)n(Cc3cc(F)c(F)cc3Cl)cnc21` gave TGFb SMAD3 inh 9.1% and HepG2 viability 6.1%.
For CCN(c1ccccc1)S(=O)(=O)c1ccc(NC(=O)c2cc(=O)c3c(C)cc(C)cc3o2)cc1 the results were DT40 TDP1 CPT 2.4%, TGFb SMAD3 inh -20.0%, HepG2 viability 0.2% and DT40 TDP1 no CPT -17.5%.
`c1cc2c3c(cccc3c1)C(N1CCCCCC1)=N2` gave DT40 TDP1 CPT -2.7%, TGFb SMAD3 inh -20.9%, ASM inhibitor -2.0%, HepG2 viability -4.6%, DT40 TDP1 no CPT -21.8% and IL-1B inflam inh 4.7.
Screening CCn1c(N2CCN(C(=S)NCCc3ccccc3)CC2)nc2ccccc21 returned DT40 TDP1 CPT inconclusive, TGFb SMAD3 inh -4.4%, ASM inhibitor -2.0%, HepG2 viability -31.3%, DT40 TDP1 no CPT 25.9µM* and IL-1B inflam inh inconclusive.
`C/C=C1\COC(C(=O)NCCOCCO)(C(F)(F)F)C=C1C=C1CCCCC1` (stereo not drawn) gave TGFb SMAD3 inh 12.6µM* and HepG2 viability -57.4%.
CN(Cc1ccc(C#CCCO)cc1)CC1CCCN(CCc2ccc(Cl)cc2)C1 (stereo not drawn) was read as DT40 TDP1 CPT 18.4µM*, TGFb SMAD3 inh inconclusive, ASM inhibitor 8.3%, HepG2 viability -41.0%, DT40 TDP1 no CPT 14.6µM* and IL-1B inflam inh -28.6.
`O=C1C[C@H]2C=CCc3cccc(c32)CN1Cc1cccc(F)c1` gave DT40 TDP1 CPT 15.8µM*, TGFb SMAD3 inh -19.2%, HepG2 viability -17.4% and DT40 TDP1 no CPT 10µM*.
`COc1ccccc1CCNC(=O)C(=O)NCC(c1cccs1)S(=O)(=O)c1ccccc1` (stereo not drawn) gave DT40 TDP1 CPT inconclusive, TGFb SMAD3 inh -17.2%, HepG2 viability -21.6% and DT40 TDP1 no CPT inconclusive.
Screening COc1ccc([C@H]2/C=C\CN(S(=O)(=O)c3cccc4cccnc34)[C@@H](C)C(=O)N2Cc2ccc(F)cc2)cc1 returned DT40 TDP1 CPT 18.4µM*, TGFb SMAD3 inh inconclusive, ASM inhibitor -0.1%, HepG2 viability -4.8%, DT40 TDP1 no CPT 14.6µM* and IL-1B inflam inh -9.8.
CCCNC(=O)c1cc(C2CCCN(S(=O)(=O)c3cccc4cccnc34)C2)on1 (stereo not drawn) was read as DT40 TDP1 CPT 16.4µM*, TGFb SMAD3 inh 3.0%, HepG2 viability -8.7%, DT40 TDP1 no CPT inconclusive and IL-1B inflam inh 22.8.
Screening Cc1cccc(N2CCN(C(=O)c3nn(C)c4c3CS(=O)(=O)c3ccccc3-4)CC2C)c1 (stereo not drawn) returned DT40 TDP1 CPT 23.1µM*, TGFb SMAD3 inh -17.5%, ASM inhibitor -1.4%, HepG2 viability -24.7%, DT40 TDP1 no CPT 18.4µM* and IL-1B inflam inh -21.1.
Screening Cc1ccc(C(=O)COC(=O)c2ccc(O)cc2)cc1 returned DT40 TDP1 CPT 3.5%, TGFb SMAD3 inh -6.3%, ASM inhibitor -2.4%, HepG2 viability -5.5%, DT40 TDP1 no CPT 4.9% and IL-1B inflam inh -11.8.
Screening COc1ccc(NC(=O)Nc2ccc3nonc3c2)cc1 returned DT40 TDP1 CPT 2.1%, TGFb SMAD3 inh 0.8%, ASM inhibitor -2.4%, HepG2 viability 7.9% and DT40 TDP1 no CPT inconclusive.
COc1cc2ncnc(NCc3ccccc3)c2cc1OC was read as DT40 TDP1 CPT inconclusive, TGFb SMAD3 inh -8.3%, ASM inhibitor 0.4%, HepG2 viability 4.6%, DT40 TDP1 no CPT inconclusive and IL-1B inflam inh inconclusive.
For COc1ccccc1-c1nc(-c2ccccc2)nc(N2CCN(C)CC2)c1C#N the results were DT40 TDP1 CPT -17.4%, TGFb SMAD3 inh -16.3%, ASM inhibitor -1.6%, HepG2 viability -23.5%, DT40 TDP1 no CPT inconclusive and IL-1B inflam inh -52.2*.
`CCC1CCCCN1S(=O)(=O)c1ccccc1[N+](=O)[O-]` (stereo not drawn) gave DT40 TDP1 CPT 20.6µM*, TGFb SMAD3 inh -4.5%, ASM inhibitor -4.9%, HepG2 viability 1.4%, DT40 TDP1 no CPT 23.1µM* and IL-1B inflam inh 2.0.
